The results in this text go back to PubChem BioAssay AID620 (Sanford-Burnham Center for Chemical Genomics, 2007).

The structures appear in SMILES notation. Hit rate of the full screen: of about 87,000 compounds, about 360 (0.41%) were called active. Cut-off read from the data, not from the text of the source: active = cytotoxicity above about 50%; inactive = the rest. What follows is part of a selection rich in actives, with near analogues and random picks from the rest.

A short description of this test: cytotoxicity in HT1080 fibrosarcoma cells, cell-based, fluorescence readout (AID 620).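 Note: cells exposed to compound overnight then 4 h with Alamar Blue; 0% = vehicle DMSO and 100% = killing control.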 Particulars: HT1080 viability, at 10 µM, stronger effect = higher value.
Take `Cc1cc(C)cc(OC(=O)N2CCOCC2)c1`: the cytotoxicity was 3.6% (inactive).
For `CCOc1cc(/C=N/n2cnnc2)cc(Br)c1O` the value was 0.3% (inactive); for `COCCn1c(SCC#N)nnc1-c1ccccc1`, 22.4% (inactive); for `COc1ccc2c(c1OC)C(=O)N1c3cccc(Cl)c3C(=O)OC21` (centres undefined), 14.4% (inactive).
As for `COc1ccccc1C(=O)N1CCN(c2cccc(C(F)(F)F)c2)CC1`, the cytotoxicity is 58.7% (active).
For `COc1ccc(-c2cn3cc(C)ccc3n2)cc1OC` the value was 23% (inactive); for `CCc1ccc(NC(=O)CCn2ccnc2C)cc1`, -7% (inactive).
Regarding `O=S(=O)(c1ccccc1C(F)(F)F)N1CCC(n2cnc3ccccc32)CC1`, the cytotoxicity was -0.9% (inactive).
As to `O=C1NC(c2cccs2)Nc2ccccc21` (centres undefined), the cytotoxicity was 10.2% (inactive).
On to `COc1cc(OC)c(NC(=O)CCc2ccccc2)cc1Cl`, for which the cytotoxicity is -15.4% (inactive).
As for `CCSc1nnc(NC(=O)c2ccccn2)s1`, the cytotoxicity was -11% (inactive).
In the case of `O=C(Nc1ccc(N2CCOCC2)c(Cl)c1)c1ccc(F)cc1`, the cytotoxicity was 56.2% (active).
Take `O=C(Nc1ccc2nc(-c3ccccc3)[nH]c2c1)c1cccs1`: the cytotoxicity was 56.7% (active).
For `COc1ccccc1CNC(=O)CCS(=O)(=O)c1cccs1` the value was -8.3% (inactive).
As to `CCCCCCn1c2c(c(=N)c3c1CCC3)CCC2`, the cytotoxicity was 12.4% (inactive).
In the case of `O=C(Cn1cnc2ccccc2c1=O)OCC(=O)c1ccc2c(c1)OCCO2`, the cytotoxicity is -7.6% (inactive).
The figure for `Cc1ccc2c(c1)c1c3n2CCCNC3CCC1` (centres undefined) is -1.3% (inactive).
For `Cc1cccc2cc(C#N)c(SCC(=O)N3CC(=O)Nc4ccccc43)nc12`, the cytotoxicity was 62.5% (active).
On to `COc1cccc(-c2ccc(=O)n(CC(=O)NCCN3CCOCC3)n2)c1`, for which the cytotoxicity was -0.6% (inactive).
For the compound `COc1ccccc1C(=O)N1CCN(c2cccc(Cl)c2)CC1`, the cytotoxicity is 53% (active).
As for `O=C(O)CSc1cccc2cccc(C(=O)O)c12`, the cytotoxicity was 3.5% (inactive).
As to `CCN1CC=C2C(C#N)=C(N)C(C#N)(C#N)[C@H](c3ccoc3)[C@H]2C1`, the cytotoxicity is -2.2% (inactive).
Consider `COC(=O)c1sc(N)c(C(=O)OC)c1COC(=O)c1c(C)noc1C`, for which the cytotoxicity was 50.8% (active).
For `CN(C)S(=O)(=O)c1ccc(S(=O)(=O)N(CC(=O)Nc2ccccc2)Cc2ccco2)cc1` the value was 4.9% (inactive).
Turning to `Cc1ccc(C(C#N)c2ccc3c(C(F)(F)F)cc(C(F)(F)F)nc3n2)cc1` (centres undefined), the cytotoxicity was -12.2% (inactive).
The figure for `O=C(NC1CCN(C(=O)N2c3ccccc3Sc3ccccc32)CC1)c1ccco1` is 3.2% (inactive); for `CCOc1ccc(C(=O)Cc2ccc3oc(C(=O)O)cc3c2)c(O)c1` it is -8.8% (inactive).
Consider `CCCCCCSc1cc(C)nc2ncnn12`, for which the cytotoxicity is -4.5% (inactive).
Turning to `CCc1ccc2c(c1)[C@]1(C(=O)N2)[C@@H]2C(=O)N(Cc3ccccc3)C(=O)[C@@H]2[C@@H]2CCCN21`, the cytotoxicity is -2.5% (inactive).
